Drawing on PubChem BioAssay (EPA / NIEHS), this text covers outcome and AC50 for three compounds.

Calls of active or inactive are those of the source. The calls were made as follows: active = hit-call score of the fitted dose curve at least 0.9, where 1 is the maximum; inactive = score below 0.9.

For test [1], the target named is Bile acid receptor (Homo sapiens) (UniProt Q96RI1). Kind of test: ATG_IR1_CIS: Attagene CIS-FACTORIAL HepG2 Assay for human Nuclear Receptor Subfamily 1 Group H Member 4 (NR1H4), IR1 submotif (AID 2282946). As to conditions: IR1 reporter transcription, actives raise or lower the signal. In outline:
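Transient MRTU transfection, HepG2; 24 h dosing; RNA → RT-PCR → 6-FAM primer extension → HpaI digest → capillary electrophoresis fluorescence. Gain/loss of signal fitted relative to DMSO.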

Test [2] can be described thus: ATG_GRE_CIS: Attagene CIS-FACTORIAL HepG2 Assay for human Glucocorticoid Response Elements (GRE) (AID 2282947). The settings on record: HepG2 GRE cis-reporter, Attagene multiplex mRNA; actives raise or lower the signal. In outline: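 HepG2 cells transiently transfected with multiple cis-promoter reporter units measure endogenous TF activity; 24 h compound exposure. Reporter mRNA quantified by RT-PCR, FAM labelling, HpaI digestion and capillary electrophoresis; bidirectional fit vs DMSO baseline.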

A short description of test [3]: ATG_ISRE_CIS: Attagene CIS-FACTORIAL HepG2 Assay for human Interferon Regulatory Factor 1 (IRF1) binding to an Interferon-Stimulated Response Element (ISRE) (AID 2282948). As to conditions: HepG2 ISRE cis-reporter (Attagene), mRNA transcription readout; actives raise or lower the signal. The method, boiled down: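 Quantitation relies on labelled RT-PCR fragments separated by capillary electrophoresis. Human HepG2 cells bearing cis-promoter reporter constructs were treated 24 h; DMSO served as baseline for bidirectional fitting.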

Test [4] can be described thus: ATG_M_32_CIS: Attagene CIS-FACTORIAL HepG2 Assay for M32 Transcription Factor (Internal Marker) (AID 2282949).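 Also: background control marker of the multiplexed CIS panel rather than a real target.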 The settings on record: HepG2 Attagene cis-factorial M32 reporter, mRNA; actives raise or lower the signal. In outline:
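Following 24 h chemical exposure of HepG2 cells transiently expressing cis-promoter reporter constructs, reporter transcript levels were determined by RT-PCR with fluorescent labelling and capillary electrophoresis, then fitted bidirectionally against DMSO.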

Test [5] can be described thus: ATG_M_06_CIS: Attagene CIS-FACTORIAL HepG2 Assay for M06 Transcription Factor (Internal Marker) (AID 2282950). As to conditions: HepG2 Attagene CIS-FACTORIAL M06 internal marker reporter; actives raise or lower the signal. In outline:
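Terse: HepG2, transient MRTU transfection (FuGene 6), 24 h dosing; total RNA, oligo(dT) RT, PCR, FAM label, HpaI cut, capillary electrophoresis; bidirectional fit vs DMSO baseline; background-control endpoint.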

The target of test [6] is Hypoxia-inducible factor 1-alpha (Homo sapiens) (UniProt Q16665). Put plainly: ATG_HIF1a_CIS: Attagene CIS-FACTORIAL HepG2 Assay for human Hypoxia Inducible Factor 1 (HIF1A) (AID 2282951). As to conditions: HepG2 Attagene cis-factorial HIF1a reporter transcription; actives raise or lower the signal. In outline: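 HepG2, transient cis-reporter library, 24 h dosing. RNA → RT (oligo dT) → PCR → 6-FAM primer extension → HpaI → CE. Bidirectional curve fit vs DMSO.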
Sequence of Hypoxia-inducible factor 1-alpha (Homo sapiens) (Q16665 whole entry, looked up): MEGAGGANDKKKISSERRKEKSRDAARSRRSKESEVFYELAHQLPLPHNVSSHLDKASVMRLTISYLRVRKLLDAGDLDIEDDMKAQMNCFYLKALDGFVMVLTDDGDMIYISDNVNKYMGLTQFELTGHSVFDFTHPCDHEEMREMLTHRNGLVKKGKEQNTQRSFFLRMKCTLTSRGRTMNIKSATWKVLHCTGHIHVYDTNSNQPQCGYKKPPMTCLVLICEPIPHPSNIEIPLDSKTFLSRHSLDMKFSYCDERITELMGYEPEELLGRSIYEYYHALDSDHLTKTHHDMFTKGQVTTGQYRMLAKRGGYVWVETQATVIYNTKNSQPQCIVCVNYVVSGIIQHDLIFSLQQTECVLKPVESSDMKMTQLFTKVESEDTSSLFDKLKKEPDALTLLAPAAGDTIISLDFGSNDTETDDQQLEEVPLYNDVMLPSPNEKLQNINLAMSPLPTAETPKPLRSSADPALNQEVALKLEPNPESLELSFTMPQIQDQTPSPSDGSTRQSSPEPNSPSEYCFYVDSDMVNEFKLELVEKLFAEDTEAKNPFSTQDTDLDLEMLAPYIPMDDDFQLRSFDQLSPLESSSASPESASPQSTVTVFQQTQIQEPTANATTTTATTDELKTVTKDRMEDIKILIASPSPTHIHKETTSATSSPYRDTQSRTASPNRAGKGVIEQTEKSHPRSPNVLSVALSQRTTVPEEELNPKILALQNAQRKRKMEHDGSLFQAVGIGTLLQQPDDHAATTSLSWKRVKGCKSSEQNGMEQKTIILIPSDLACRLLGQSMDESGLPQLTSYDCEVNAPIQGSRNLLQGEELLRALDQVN

Test [7] has as its target Hepatocyte nuclear factor 6 (Homo sapiens) (UniProt Q9UBC0). Kind of test: ATG_HNF6_CIS: Attagene CIS-FACTORIAL HepG2 Assay for human Hepatocyte Nuclear Factor 6 (HNF6) (AID 2282952). The settings on record: HepG2 Attagene cis-factorial HNF6 reporter transcription; actives raise or lower the signal. The method, boiled down: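 Multiplexed mRNA reporter assay in transfected HepG2; 24 h dosing; RT-PCR plus capillary electrophoresis fluorescence; DMSO-referenced bidirectional curve fitting.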

Test [8] deals with Heat shock factor protein 1 (Homo sapiens) (UniProt Q00613). Put plainly: ATG_HSE_CIS: Attagene CIS-FACTORIAL HepG2 Assay for human Heat Shock Transcription Factor 1 (HSE) (AID 2282953). The settings on record: HepG2 HSE cis-reporter, Attagene RNA transcription; actives raise or lower the signal. In outline:
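Read-out: fluorescence of reporter-specific RT-PCR fragments separated by capillary electrophoresis. HepG2 carrying transfected cis-element reporter units; 24 h dosing; activity fitted in both directions relative to DMSO baseline.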

Test [9] is described as follows: ATG_MRE_CIS: Attagene CIS-FACTORIAL HepG2 Assay for human Metal Responsive Element (MRE) (AID 2282954). As to conditions: HepG2 MRE cis-reporter transcription, Attagene multiplex; actives raise or lower the signal. In outline:
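HepG2 cells transiently transfected with multiple cis-element reporter units measure endogenous MTF1-driven transcription. After 24 h compound exposure, reporter mRNA is quantified by RT-PCR with 6-FAM labelling, HpaI digestion and capillary electrophoresis; bidirectional fits versus DMSO.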

The target of test [10] is Paired box protein Pax-6 (Homo sapiens) (UniProt P26367). Kind of test: ATG_Pax6_CIS: Attagene CIS-FACTORIAL HepG2 Assay for human Paired Box 6 (PAX6) (AID 2282956). As to conditions: HepG2 CIS-FACTORIAL PAX6 reporter transcription, RNA readout; actives raise or lower the signal. The method, boiled down: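 After twenty-four hours of chemical exposure, transfected HepG2 cells are harvested for RNA. Cis-promoter reporter transcripts are amplified, fluorescently labelled and sized by capillary electrophoresis, with gain and loss of signal scored against DMSO.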
Sequence of Paired box protein Pax-6 (Homo sapiens) (P26367 whole entry, looked up): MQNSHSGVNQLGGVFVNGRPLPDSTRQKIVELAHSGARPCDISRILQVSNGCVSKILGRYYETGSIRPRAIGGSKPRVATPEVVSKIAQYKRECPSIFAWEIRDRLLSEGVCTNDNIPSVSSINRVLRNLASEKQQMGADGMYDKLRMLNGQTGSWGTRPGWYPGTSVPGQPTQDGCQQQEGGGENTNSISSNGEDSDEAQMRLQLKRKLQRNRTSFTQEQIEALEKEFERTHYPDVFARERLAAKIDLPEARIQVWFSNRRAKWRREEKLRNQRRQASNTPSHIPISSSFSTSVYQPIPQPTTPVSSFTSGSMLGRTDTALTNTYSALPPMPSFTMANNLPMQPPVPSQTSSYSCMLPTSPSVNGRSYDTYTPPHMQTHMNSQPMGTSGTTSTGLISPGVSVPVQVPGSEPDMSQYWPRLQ

Test [11] can be described thus: ATG_PXRE_CIS: Attagene CIS-FACTORIAL HepG2 Assay for human Pregnane X Receptor Element (PXRE) (AID 2282957). As to conditions: HepG2 Attagene CIS-FACTORIAL PXRE reporter, mRNA; actives raise or lower the signal. The method, boiled down:
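Cells: HepG2, transiently transfected reporter units under cis promoter control. Exposure: 24 h. Detection: reporter mRNA via RT-PCR/CE fluorescence; bidirectional fitting, DMSO-referenced.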

Test [12] is described as follows: ATG_PPRE_CIS: Attagene CIS-FACTORIAL HepG2 Assay for human Peroxisome Proliferator-activated Response Element (PPRE) (AID 2282958). The settings on record: HepG2 PPRE cis-element reporter, Attagene transcription factor profiling; actives raise or lower the signal. In outline:
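Transcript-level reporter induction in transfected HepG2 cells after 24 h chemical exposure, quantified by fluorescence from RT-PCR products separated by capillary electrophoresis.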

Test [13] in a line: ATG_RORE_CIS: Attagene CIS-FACTORIAL HepG2 Assay for human RAR-related Orphan Receptor Element (RORE) (AID 2282959). The settings on record: HepG2 Attagene cis-factorial RORE reporter, mRNA; actives raise or lower the signal. The method, boiled down: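 Multiplexed reporter assay measuring mRNA induction from a cis promoter element in transiently transfected HepG2 cells after 24 h treatment. Detection via RT-PCR and capillary electrophoresis fluorescence; DMSO serves as baseline.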

Test [14] can be described thus: ATG_Sox_CIS: Attagene CIS-FACTORIAL HepG2 Assay for human SRY-box transcription factor (SOX) (AID 2282960). As to conditions: HepG2 Attagene cis-factorial SOX reporter, mRNA; actives raise or lower the signal. The method, boiled down: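 Cells were transfected with reporter constructs under cis-regulatory promoters, then exposed to chemicals for 24 h. Reporter transcripts were quantified by fluorescence after RT-PCR and capillary electrophoresis; activity was fitted in both directions against DMSO.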

Test [15] has as its target Transcription factor Sp1 (Homo sapiens) (UniProt P08047). Kind of test: ATG_Sp1_CIS: Attagene CIS-FACTORIAL HepG2 Assay for human Specificity Protein 1 (Sp1) (AID 2282961). As to conditions: HepG2 Sp1 cis-reporter transcription, actives raise or lower the signal. The method, boiled down:
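Measures mRNA induction of an Sp1-linked reporter in HepG2 cells 24 h post-dosing. Multiplexed reporters read by RT-PCR and capillary electrophoresis; DMSO serves as negative control and baseline.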

A short description of test [16]: ATG_SREBP_CIS: Attagene CIS-FACTORIAL HepG2 Assay for human Sterol Regulatory Element Binding (SREBP) (AID 2282962). As to conditions: HepG2 Attagene cis-factorial SREBP reporter, mRNA; actives raise or lower the signal. In outline: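 Twenty-four hours after chemical dosing of transfected HepG2 cultures, reporter RNA was converted to cDNA, amplified, end-labelled with 6-FAM and resolved by capillary electrophoresis. Responses were fitted relative to DMSO.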

Test [17] deals with Signal transducer and activator of transcription 3 (Homo sapiens) (UniProt P40763). Kind of test: ATG_STAT3_CIS: Attagene CIS-FACTORIAL HepG2 Assay for human Signal Transducer and Activator of Transcription 3 (STAT3) (AID 2282963). The settings on record: HepG2, Attagene cis-factorial STAT3 reporter transcription; actives raise or lower the signal. The method, boiled down:
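HepG2 cells transiently transfected with cis-element-driven multiple reporter transcription units; after 24 h chemical exposure, reporter mRNA measured by RT-PCR, 6-FAM primer-extension labelling, HpaI digestion and capillary electrophoresis. Bidirectional fitting versus DMSO baseline.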

Test [18] in a line: ATG_TA_CIS: Attagene CIS-FACTORIAL HepG2 Assay for human TA Basal Promoter (AID 2282964). As to conditions: HepG2 Attagene CIS-factorial TA basal promoter reporter; actives raise or lower the signal. The method, boiled down:
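Transfected HepG2, 24 h compound exposure; RNA → RT-PCR → FAM primer extension → HpaI cut → CE fluorescence. Gain/loss-of-signal fitted against DMSO negative control. Background-control readout.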

The nature of test [19]: ATG_TCF_b_cat_CIS: Attagene CIS-FACTORIAL HepG2 Assay for human T-Cell-Factor with beta-catenin (TCF/b-cat) (AID 2282965). As to conditions: HepG2 TCF/beta-catenin cis-reporter transcription, actives raise or lower the signal. The method, boiled down: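 HepG2 cells transiently transfected with multiple cis-promoter-regulated reporter transcription units, so endogenous transcription factor activity is measured. Reporter mRNA read 24 hours after dosing by RT-PCR, fluorescent labelling and capillary electrophoresis; bidirectional fitting against DMSO.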

Test [20] is described as follows: ATG_PBREM_CIS: Attagene CIS-FACTORIAL HepG2 Assay for human Phenobarbital-responsive Enhancer Module (PBREM) (AID 2282955). The settings on record: HepG2 PBREM cis-reporter, Attagene multiplexed transcription; actives raise or lower the signal. The method, boiled down: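 HepG2, transient MRTU transfection, 24 h dosing; RNA → oligo(dT) RT → PCR → 6-FAM extension → HpaI → CE. Bidirectional fit vs DMSO.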

Sequence of Transcription factor Sp1 (Homo sapiens) (P08047 whole entry, looked up): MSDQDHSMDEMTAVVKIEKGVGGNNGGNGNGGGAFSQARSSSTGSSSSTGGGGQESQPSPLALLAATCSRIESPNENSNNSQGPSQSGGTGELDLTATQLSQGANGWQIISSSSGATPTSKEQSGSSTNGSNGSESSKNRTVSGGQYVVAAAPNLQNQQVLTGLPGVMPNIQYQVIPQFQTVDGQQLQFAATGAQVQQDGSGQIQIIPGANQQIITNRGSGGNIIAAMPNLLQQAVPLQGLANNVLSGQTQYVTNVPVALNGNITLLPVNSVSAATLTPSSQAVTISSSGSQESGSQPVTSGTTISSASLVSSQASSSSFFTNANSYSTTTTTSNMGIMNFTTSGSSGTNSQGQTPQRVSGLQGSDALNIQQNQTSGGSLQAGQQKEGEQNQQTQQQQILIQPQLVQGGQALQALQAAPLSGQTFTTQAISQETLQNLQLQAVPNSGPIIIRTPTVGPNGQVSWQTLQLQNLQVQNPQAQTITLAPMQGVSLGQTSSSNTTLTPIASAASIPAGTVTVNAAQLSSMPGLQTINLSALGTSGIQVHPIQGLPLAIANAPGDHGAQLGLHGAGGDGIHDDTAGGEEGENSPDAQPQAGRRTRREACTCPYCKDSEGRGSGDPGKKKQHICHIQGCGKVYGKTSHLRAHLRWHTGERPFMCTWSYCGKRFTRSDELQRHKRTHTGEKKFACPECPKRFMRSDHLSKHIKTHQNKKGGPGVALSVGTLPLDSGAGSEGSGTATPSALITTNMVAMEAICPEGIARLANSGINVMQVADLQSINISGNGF
Sequence of Hepatocyte nuclear factor 6 (Homo sapiens) (Q9UBC0 whole entry, looked up): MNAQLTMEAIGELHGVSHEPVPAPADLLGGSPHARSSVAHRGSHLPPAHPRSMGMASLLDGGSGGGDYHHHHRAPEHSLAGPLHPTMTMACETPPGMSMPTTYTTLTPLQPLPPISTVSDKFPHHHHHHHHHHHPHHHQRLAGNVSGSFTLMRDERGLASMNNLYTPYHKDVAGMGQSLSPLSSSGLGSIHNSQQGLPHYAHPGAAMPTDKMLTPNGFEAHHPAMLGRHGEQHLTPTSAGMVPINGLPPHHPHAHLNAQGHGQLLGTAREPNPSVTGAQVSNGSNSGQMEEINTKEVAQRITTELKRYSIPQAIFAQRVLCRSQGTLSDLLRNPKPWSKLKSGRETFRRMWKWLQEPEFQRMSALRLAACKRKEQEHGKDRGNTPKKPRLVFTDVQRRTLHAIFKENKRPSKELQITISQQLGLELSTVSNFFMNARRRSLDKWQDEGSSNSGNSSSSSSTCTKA
Sequence of Bile acid receptor (Homo sapiens) (Q96RI1 whole entry, looked up): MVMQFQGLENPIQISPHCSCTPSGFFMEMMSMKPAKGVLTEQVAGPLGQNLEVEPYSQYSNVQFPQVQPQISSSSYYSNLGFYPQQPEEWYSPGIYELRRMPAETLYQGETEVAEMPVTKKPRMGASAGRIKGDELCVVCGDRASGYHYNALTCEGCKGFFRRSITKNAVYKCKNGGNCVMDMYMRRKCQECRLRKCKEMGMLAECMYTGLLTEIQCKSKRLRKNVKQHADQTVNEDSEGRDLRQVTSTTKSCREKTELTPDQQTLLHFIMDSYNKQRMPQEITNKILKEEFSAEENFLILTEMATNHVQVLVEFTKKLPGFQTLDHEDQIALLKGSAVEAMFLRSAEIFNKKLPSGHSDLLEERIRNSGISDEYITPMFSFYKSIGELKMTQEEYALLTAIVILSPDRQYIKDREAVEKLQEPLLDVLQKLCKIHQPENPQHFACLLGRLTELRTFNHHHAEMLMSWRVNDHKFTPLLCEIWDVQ
Sequence of Signal transducer and activator of transcription 3 (Homo sapiens) (P40763 whole entry, looked up): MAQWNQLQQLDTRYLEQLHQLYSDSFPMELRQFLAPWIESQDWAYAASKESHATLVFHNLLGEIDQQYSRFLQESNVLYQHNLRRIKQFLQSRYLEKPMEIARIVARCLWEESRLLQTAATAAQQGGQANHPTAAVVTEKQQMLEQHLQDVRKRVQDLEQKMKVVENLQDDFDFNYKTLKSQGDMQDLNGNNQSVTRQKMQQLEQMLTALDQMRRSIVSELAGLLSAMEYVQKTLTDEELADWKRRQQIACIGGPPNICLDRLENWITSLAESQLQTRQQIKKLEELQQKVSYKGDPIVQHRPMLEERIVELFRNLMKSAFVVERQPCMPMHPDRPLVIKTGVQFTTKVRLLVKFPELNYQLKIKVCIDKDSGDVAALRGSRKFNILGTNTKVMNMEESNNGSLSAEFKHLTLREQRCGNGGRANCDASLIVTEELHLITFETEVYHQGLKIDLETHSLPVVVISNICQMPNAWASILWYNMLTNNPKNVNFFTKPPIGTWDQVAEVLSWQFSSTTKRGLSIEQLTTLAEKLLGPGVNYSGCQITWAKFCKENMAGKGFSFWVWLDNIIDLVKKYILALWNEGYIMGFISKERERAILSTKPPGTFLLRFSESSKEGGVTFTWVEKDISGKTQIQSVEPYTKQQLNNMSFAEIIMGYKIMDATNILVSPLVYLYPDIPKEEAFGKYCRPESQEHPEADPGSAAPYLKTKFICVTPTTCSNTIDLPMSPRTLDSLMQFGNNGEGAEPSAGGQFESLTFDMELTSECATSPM
Sequence of Heat shock factor protein 1 (Homo sapiens) (Q00613 whole entry, looked up, the tested form may be a part): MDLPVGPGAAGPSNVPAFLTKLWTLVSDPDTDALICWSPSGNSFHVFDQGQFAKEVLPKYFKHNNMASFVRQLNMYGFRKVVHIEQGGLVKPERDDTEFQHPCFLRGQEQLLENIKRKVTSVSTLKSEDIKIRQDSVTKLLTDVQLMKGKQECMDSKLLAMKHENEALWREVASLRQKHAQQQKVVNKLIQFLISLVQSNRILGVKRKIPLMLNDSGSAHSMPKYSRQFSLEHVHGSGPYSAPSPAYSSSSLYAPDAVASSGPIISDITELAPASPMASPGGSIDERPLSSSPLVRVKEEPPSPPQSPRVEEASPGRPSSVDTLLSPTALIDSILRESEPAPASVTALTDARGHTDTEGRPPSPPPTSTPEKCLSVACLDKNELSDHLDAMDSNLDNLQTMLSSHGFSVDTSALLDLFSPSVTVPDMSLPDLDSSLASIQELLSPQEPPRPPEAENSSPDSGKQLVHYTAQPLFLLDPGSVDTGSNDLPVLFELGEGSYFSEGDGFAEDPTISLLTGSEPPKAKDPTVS

A word on the AC50: it is the concentration giving half of the maximal activity seen. In the case of `CN(C)c1ccc(Cc2ccc(N(C)C)cc2)cc1`, the call in [1], in [2], in test [3], in [4], in test [5] and in test [6] was inactive. For the same compound, the call in test [7], in test [8], in test [10], in test [13], in test [14] and in [17] was inactive. For the same compound, the result in test [18] and in [19] was inactive. For the same compound, the AC50 in [9] was 50.3 µM (active); in test [11], 26.6 µM (active); in test [12], 36.7 µM (active); in [15] it was 100 µM (active); in test [16], 43.4 µM (active).

With `CCOCCO`, the compound was called inactive in test [1], in test [2], in test [3], in test [4], in test [5] and in [6]. Besides, the call in test [7], in test [8], in test [9], in test [20], in test [10] and in test [11] was inactive. For the same compound, the call in [13], in test [15], in [16], in test [17], in test [18] and in test [19] was inactive.

For the compound `Fc1ccccc1[C@@H](F)COC1CCC(Nc2ncnc3[nH]ncc23)CC1` (stereo partly specified), the result in test [1], in test [2], in test [4], in test [5], in test [7] and in [10] was inactive. Moreover, the call in test [14], in [17] and in test [19] was inactive. Besides, the AC50 in [3] is 100 µM (active); in test [6], 2.96 µM (active); in test [9] it was 103 µM (active); in test [20], 26.2 µM (active); in [11], 25.4 µM (active); in test [12], 4.79 µM (active). In addition, the AC50 in test [13] is 26.1 µM (active); in [15], 168 µM (active); in [16], 4.65 µM (active); in test [18] it was 4.57 µM (active).
